In PubChem BioAssay one finds composite z-score data, which are given here for 7 compounds.

The nature of this experiment: probe aNOTCH3 binding on compound microarray – biochemical, small-molecule microarray, 635/667 nm fluorescence, primary screen (AID 1120).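 Note: probe is a biotin-tagged antibody raised against NOTCH3 rather than NOTCH3 protein; score merges spot fluorescence near 667 nm with spot signal to noise.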 Particulars: higher = more signal.
Compound `CC(C)(C)OC(=O)CC[C@]1(C(=O)N2CCCCC2)N=C(c2ccc(OCCCO)cc2)O[C@H]1c1ccccc1` displayed a composite z-score of 0.261.
Take `CC(=O)NCCCC[C@@H]1NC(=O)[C@@H]2C[C@H](C(=O)NCCCCCNC(=O)CS)[C@H](c3ccc(O)cc3)N2C1=O`: the composite z-score is -0.282.
Then `C=CCC(OC(C)=O)[C@@H]1[C@@H](N(Cc2ccc(-c3cccc(C(F)(F)F)c3)o2)C(=O)Cc2ccc(F)cc2)c2cc(OCCCO)ccc2N1C(=O)c1ccc(-c2ccccc2)cc1` (some centres not stated), with -0.0996; and `CO[C@]12C=C(Br)[C@@H](C[C@@H]1c1ccccc1)[C@@]1(CO1)C2=O`, with 0.0773; and `COCCOC(=O)N1C(=O)[C@@]2(c3cc(C#CCC(C(=O)OC)C(=O)OC)ccc31)[C@H](c1ccccc1OCCO)N1[C@H](c3ccccc3)[C@H](c3ccccc3)OC(=O)[C@H]1[C@@H]2C(=O)N1CCCCCCC1`, with 1.23.
Then `CCOC(=O)C1=CC[C@@H](c2ccccc2)N(S(=O)(=O)c2ccc(C)cc2)[C@H]1C`, with 0.29; and `O=C1c2ccccc2[C@](Cc2ccccc2I)(C(=O)NCC(F)(F)F)[C@H](c2ccc(CO)cc2)N1Cc1ccccc1C(F)(F)F`, with -0.099.
